Results on 9 compounds are retold here after PubChem BioAssay (NCATS).

Assay [1] is described as follows: qHTS profiling for inhibitors of Plasmodium falciparum (DD2) proliferation (AID 743323). Particulars: lower = more inhibition; at 28.7 µM (top of the series). In short, it runs like this: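 Parasite DNA quantified by SYBR Green fluorescence (ex 485, em 535 nm) after saponin/Triton lysis and overnight dark incubation. Cultures: 0.3% parasitemia, 2.5% hematocrit, 72 h, 37 C; data scaled between DMSO and 0.29 uM artemisinin.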
In general terms: In qHTS, concentration-response curves come from the screen itself.

A short description of assay [2]: qHTS profiling for inhibitors of Plasmodium falciparum (HB3) proliferation (AID 743324).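 Also: 100% = DMSO vehicle wells and 0% = artemisinin-treated control wells.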 Particulars: Plasmodium falciparum HB3 blood-stage proliferation; at 28.7 µM (top of the series). In short, it runs like this:
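SYBR Green fluorescence (485 ex/535 em) of lysed cultures, incubated overnight at room temperature in the dark, quantifies parasite DNA. Infected erythrocytes at 0.3% parasitemia and 2.5% hematocrit were exposed 72 h; values normalized to DMSO and 0.29 uM artemisinin controls.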

A short description of assay [3]: qHTS profiling of the MIPE4 collection as inhibitors of Plasmodium falciparum (3D7) proliferation (AID 743344).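 Also: scaled between DMSO vehicle wells and 0.29 µM artemisinin as full inhibition.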 Particulars: P. falciparum 3D7 in erythrocytes, SYBR Green DNA fluorescence, 72 h; at 28.5 µM (top of the series) unless noted. In a few lines: (§1)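 Parasite DNA was quantified by SYBR Green I fluorescence (ex 485, em 535 nm) after overnight lysis in saponin/Triton buffer at room temperature. Cultures at 0.3% parasitemia and 2.5% hematocrit were first exposed to compound for 72 h at 37 C; signals were normalised to artemisinin (0.29 uM) and vehicle wells.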

Assay [4] is described as follows: qHTS profiling of the MIPE4 collection as inhibitors of Plasmodium falciparum (DD2) proliferation (AID 743345). Particulars: P. falciparum Dd2 in erythrocytes, SYBR Green DNA, 72 h; at 28.5 µM (top of the series) unless noted. In a few lines: as §1
Assay [5] is described as follows: qHTS profiling of the MIPE4 collection as inhibitors of Plasmodium falciparum (DD2) proliferation (Rep 2) (AID 743346). Particulars: P. falciparum Dd2 in erythrocytes, SYBR Green DNA, 72 h; at 28.5 µM (top of the series) unless noted. In short, it runs like this: as §1
A short description of assay [6]: qHTS profiling of the MIPE4 collection as inhibitors of Plasmodium falciparum (HB3) proliferation (AID 743347).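 Also: plate controls were DMSO vehicle wells for no effect and artemisinin wells for full effect.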 Particulars: P. falciparum HB3 in erythrocytes, SYBR Green DNA, 72 h; at 28.5 µM (top of the series) unless noted. In short, it runs like this: as §1
A short description of assay [7]: High-throughput drug toxicity screening in the BPDCN cell line Gen2.2 (AID 1224824).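 Also: cells exposed to compounds for 48 h before reading.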 Particulars: Gen2.2 BPDCN cells; at 45.8 µM (top of the series) unless noted. In a few lines: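 Seed 500 exponentially growing Gen2.2 cells/well; add compounds by pin tool; incubate 48 h, 37 °C, 5% CO2; add CellTiter-Glo, 15 min RT; read luminescence. % activity vs DMSO (100%) and bortezomib (0%).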

A short description of assay [8]: High-throughput drug toxicity screening in the BPDCN cell line Cal-1 (AID 1224825). Particulars: Cal-1 BPDCN cell viability, qHTS; at 45.8 µM (top of the series) unless noted. In short, it runs like this:
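Viability of the BPDCN line Cal-1 is measured as ATP-based luminescence (CellTiter-Glo) following 48 h incubation with compounds. Percent activity uses DMSO-treated wells as 100% and 9.2 uM bortezomib as 0%.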

The nature of assay [9]: qHTS profiling for inhibitors of Plasmodium falciparum (3D7) proliferation (AID 743322).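 Also: infected erythrocytes exposed to compound for 72 h before lysis; 100% = DMSO vehicle wells and 0% = 0.29 µM artemisinin.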 Particulars: P. falciparum 3D7 proliferation; at 28.7 µM (top of the series). In short, it runs like this:
as §1

As to `C=C1C(=CC=C2CCCC3(C)[C@@H]([C@H](C)C=CC=CC(O)(CC)CC)CC[C@@H]23)C[C@@H](O)C[C@@H]1O` (some centres undefined), the activity, percent of control in assay [1] worked out at 71.5%. In assay [2], the remaining proliferation (% of control), lower = more inhibition amounted to 20.6%. For the same compound, the parasite growth, % of DMSO control in assay [3] is 17.5%. Besides, the parasite growth remaining, % of DMSO control (lower = more inhibition) in assay [4] worked out at 83.6%. Moreover, in assay [5], the parasite growth, % of control (lower = inhibition) turned out to be 12.7%. In assay [6], this compound had a growth, % of control of 15%. Besides, the cell viability, % of control (lower = more cytotoxic) in assay [7] is 17.9%. Further, in [8], the viability (% of control) was 6.44%.
`C=CCn1c(=O)c2cnc(Nc3ccc(N4CCN(C)CC4)cc3)nc2n1-c1cccc(C(C)(C)O)n1`: the activity, percent of control in assay [1] came out at 6.29%. In [3], this compound returned a parasite growth, % of DMSO control of 13.4%. Besides, the parasite growth remaining, % of DMSO control (lower = more inhibition) in [4] worked out at 13.2%. The compound also came in with a parasite growth, % of control (lower = inhibition) in assay [5] of 21.2%. Moreover, in [6], the growth, % of control came to 16.5%. In assay [7], the cell viability, % of control (lower = more cytotoxic) turned out to be 169%. Besides, the viability (% of control) in assay [8] came out at 16.4%.
Turning to `C=CC(=O)Nc1cc2c(Nc3ccc(F)c(Cl)c3)ncnc2cc1OCCCN1CCOCC1`, the activity, percent of control in assay [1] amounted to 10.5%. For the same compound, the remaining proliferation (% of control), lower = more inhibition in assay [2] turned out to be 1.71%. For the same compound, the parasite growth, % of DMSO control in assay [3] was found to be 31.1%. Also, the parasite growth remaining, % of DMSO control (lower = more inhibition) in assay [4] is 16%. Besides, the growth, % of control in assay [6] turned out to be 3.29%. Further, the cell viability, % of control (lower = more cytotoxic) in assay [7] was 5.62%. The viability (% of control) in assay [8] was found to be 11.2%.
Take `C[C@@]12O[C@@H](C[C@]1(O)CO)n1c3ccccc3c3c4c(c5c6ccccc6n2c5c31)CNC4=O`: the activity, percent of control in [1] was found to be 0.326%. The parasite growth, % of DMSO control in assay [3] turned out to be 6.66%. The parasite growth remaining, % of DMSO control (lower = more inhibition) in assay [4] stood at 6.07%. Besides, in assay [5], the parasite growth, % of control (lower = inhibition) worked out at 28.1%. The growth, % of control in [6] turned out to be 9.72%. The cell viability, % of control (lower = more cytotoxic) in assay [7] stood at 9.33%. The viability (% of control) in assay [8] came to 5.8%.
Turning to `Nc1cc(C(F)(F)F)c(-c2cc(N3CCOCC3)nc(N3CCOCC3)n2)cn1`, the activity, percent of control in [1] is 69.9%. The parasite growth, % of DMSO control in assay [3] came out at 19.5%. Also, the parasite growth remaining, % of DMSO control (lower = more inhibition) in assay [4] was determined as 94%. Besides, the parasite growth, % of control (lower = inhibition) in assay [5] came to 41.5%. This compound also had a growth, % of control in assay [6] of 18.9%. Also, in [7], the cell viability, % of control (lower = more cytotoxic) turned out to be 9.37%. The viability (% of control) in [8] is 11.1%.
In the case of `Cc1cc(Nc2cc(NC(=O)c3c(Cl)cccc3Cl)ccn2)nc(N)n1`, the activity, percent of control in assay [1] came to 6.07%. In addition, the remaining proliferation (% of control), lower = more inhibition in assay [2] was -0.262%. Moreover, the parasite growth, % of DMSO control in assay [3] came to 5.6%. The parasite growth remaining, % of DMSO control (lower = more inhibition) in [4] is 6.82%. The parasite growth, % of control (lower = inhibition) in assay [5] came out at 10.1%. In addition, in assay [7], the cell viability, % of control (lower = more cytotoxic) was determined as 12.1%. The viability (% of control) in assay [8] was determined as 8.08%.
For the compound `COc1ccc(C=Cc2cc(OC)c(OC)c(OC)c2)cc1O`, in [9], the remaining parasite growth % (stronger effect = lower value) was determined as 92%. For the same compound, in assay [1], the activity, percent of control is 104%. In assay [3], this compound gave a parasite growth, % of DMSO control of 36%. Further, in assay [4], the parasite growth remaining, % of DMSO control (lower = more inhibition) came out at 21.1%. Further, in assay [6], the growth, % of control came to 22.3%. Moreover, the cell viability, % of control (lower = more cytotoxic) in [7] came out at 10.8%. The viability (% of control) in [8] turned out to be 8.52%.
Regarding `COC(=O)c1ccc2c(C(=Nc3ccc(N(C)C(=O)CN4CCN(C)CC4)cc3)c3ccccc3)c(O)[nH]c2c1`, the activity, percent of control in assay [1] was determined as 0.784%. In assay [3], this compound returned a parasite growth, % of DMSO control of 6.36%. In addition, the parasite growth remaining, % of DMSO control (lower = more inhibition) in assay [4] worked out at 6.24%. The compound also registered a parasite growth, % of control (lower = inhibition) in assay [5] of 13.4%. Further, the growth, % of control in [6] came out at 5.35%. Besides, the cell viability, % of control (lower = more cytotoxic) in assay [7] was 213%. In assay [8], the viability (% of control) is 71.4%.
As for `O=C(NCCS(=O)(=O)c1ccc(C(F)(F)F)cn1)c1ccc(Cl)cc1`, in assay [1], the activity, percent of control is 98.7%. Moreover, in [2], the remaining proliferation (% of control), lower = more inhibition stood at 99.7%. In [3], this compound yielded a parasite growth, % of DMSO control of 127%. The parasite growth remaining, % of DMSO control (lower = more inhibition) in [4] was determined as 103%. Further, the growth, % of control in assay [6] was determined as 84.8%. Besides, the cell viability, % of control (lower = more cytotoxic) in assay [7] was determined as 146%. Also, in assay [8], the viability (% of control) is 123%.
